Compound activity: PubChem BioAssay, National Center for Advancing Translational Sciences (NCATS)
An excerpt weighted towards active compounds, which were near 5.2% of everything screened.
Tau fluor cs – counter-screen for tau fibril formation inhibitors; Potency, µM (top dose mostly 57.7 µM), for the others: at the highest dose activity change, negative = decrease; tau K18 P301L Alexa594 fluorescence, heparin fibrillization; hit rate 0.93% among 280,000; AID 1463; also: potency is read from the fitted curve at half-maximal effect; nearly all actives have a fitted effect of over 55% in size
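Human K18 P301L tau (15 uM unlabeled plus 0.24 uM Alexa 594-labeled, final) in 100 mM sodium acetate pH 7 was mixed with compound and 20 uM heparin and incubated 6 hr at 37 C.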
Tau fibril ThT – blocks human tau fibril formation measured by thioflavin T; hit rate 2.1% among 270,000; P10636; recombinant tau K18 P301L (four-repeat tau fragment), heparin-induced fibrillization, ThT fluorescence; Potency, µM (top dose mostly 57.4 µM), for the others: at the highest dose activity, negative = inhibition, actives largely listed as inhibitors; also: potency is read from the fitted curve at half-maximal effect; nearly all actives have a fitted effect of over 55% in size
Target sequence (P10636 561-689 P618L limits assumed): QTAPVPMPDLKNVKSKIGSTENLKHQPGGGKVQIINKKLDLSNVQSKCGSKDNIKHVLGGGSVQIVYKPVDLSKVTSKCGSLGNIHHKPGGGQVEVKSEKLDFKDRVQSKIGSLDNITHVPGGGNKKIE
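Heparin-induced fibrillization of the P301L-mutant K18 repeat-domain fragment of human tau was followed by ThT binding in quantitative high-throughput format.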
Coupling enz – inhibits coupling enzyme system, counter-screen for aldolase hits; coupling enzyme system counterscreen, AmpLite Red fluorescence; activity change, negative = inhibition, % at 58.2 µM, hits read low; hit rate 0.67% among 290,000; in the data active = activity change below about -30%
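Coupling enzymes only (glyceraldehyde-3-phosphate) + compound, at 57.5 uM final, 10 min RT; add substrate/coupling/AmpLite Red mix, 20 min RT; fluorescence ex 525/em 598 nm. Actives flag coupling-system interference.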
Tau FP inhib – blocks human tau fibril formation measured by polarization; P10636; K18 P301L tau heparin fibrillization, Alexa594 FP, 6 h; Potency, µM (series often up to 57.7 µM), for inactives: top-dose activity, negative = inhibition, actives largely listed as inhibitors; hit rate 0.39% among 280,000; also: potency is read from the fitted curve at half-maximal effect; nearly all actives have a fitted effect of over 55% in size
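Steps: dispense K18 P301L tau (15 uM plus 0.24 uM Alexa 594 tracer, final) in pH 7 sodium acetate; add compound; add heparin (20 uM final); incubate 6 hr, 37 C; add ThT (30 uM final); after 1 hr ambient, read FP.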
Sfp inh – Sfp phosphopantetheinyl transferase inhibition; Biochemical Sfp PPTase activity, qHTS; hit rate 3.5% among 310,000; Potency, µM, inactives show largest response in the series, negative = inhibition, actives largely listed as inhibitors;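 also: the enzyme is Sfp with the accession as filed and its product quenches rhodamine fluorescence; potency is read from the fitted curve at half-maximal effect; 0% = enzyme reaction without inhibitor and -100% = no enzyme wells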
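Fluorescence-quenching assay with 15 nM Sfp, 5 uM rhodamine-CoA and 12.5 uM BHQ-2-labelled ybbR peptide in pH 7.6 Hepes/MgCl2 buffer. Enzyme was pre-incubated with compound for 15 min at room temperature. Rate was taken from the 30-min fluorescence change (525/598 nm).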
An asterisk follows results filed as active; ? = inconclusive; nt = not tested or not shown; [ ] = remark or other dose. Unless noted, calls follow the shape of the dose curve; as a rule, active = well fitted curve in the direction sought with a large enough effect; inconclusive = small, poorly fitted or top-dose-only effect, or another doubt; inactive = no such curve, though single readings can be large; an effect the other way counts as inactive or inconclusive. Unless noted, % is scaled to controls: 0 for no effect and ±100 for the full control effect.

SMILES | Tau fluor cs | Tau fibril ThT | Coupling enz | Tau FP inhib | Sfp inh
COc1cc(C)c(CNc2ccc(OC)c(OC)c2)cc1C | ? | ? | -31* | -6% | -9%
NC(=O)CC(NC(=O)c1ccccc1)c1ccc(NCCc2ccc(Cl)cc2)c([N+](=O)[O-])c1 (stereo not drawn) | ? | 13µM* | -2 | -12% | -27%
CCN1CCN(C(=O)c2ccc3c(c2)N(Cc2c(F)cccc2Cl)C(=O)c2ccccc2S3)CC1 | -8% | -7% | nt | 3% | nt
O=C(O)CCCn1cc(NC(=O)c2cc(F)c(F)cc2Cl)cn1 | 12% | 18% | -34* | -6% | -8%
O=C(O)c1ccc(/C=N/N2CCN(C3c4ccccc4-c4ccccc43)CC2)cc1 | -6% | nt | 0 | 0% | ?
CSCC[C@H](NC(=O)[C@@H]1CCCN1C(=O)[C@H](CCCN=C(N)N)NC(=O)[C@H](CC(C)C)NC(=O)[C@@H]1CCCN1C(=O)[C@@H](NC(=O)[C@@H](N)CCC(N)=O)C(C)C)C(=O)N[C@H](C(=O)N[C@@H](Cc1ccc(O)cc1)C(=O)N[C@@H](CCCCN)C(=O)O)[C@@H](C)O | nt | nt | 2 | nt | 5%
CCO/C=C1/C(=O)N(c2ccc(OC)cc2)C(=O)c2ccccc21 | 3% | 0% | -3 | 2% | 16%
Clc1ccccc1CN1CCc2nc(N3CCN(c4ncccn4)CC3)ncc2C1 | -3% | ? | nt | -8% | nt
Cc1ccc(S(=O)(=O)Nc2cc(=O)[nH]c(SCC(=O)Nc3cccc(C)c3)n2)cc1 | ? | nt | 1 | 16µM* | 24%
COc1cccc2c1C(=O)c1c(O)c3c(c(O)c1C2=O)C[C@](O)(C(=O)CO)C[C@@H]3O[C@H]1C[C@H](N)[C@@H](O)[C@H](C)O1 | nt | nt | nt | nt | 11%
CCN(CC)S(=O)(=O)c1ccc(/C=C/C(=O)Nc2cccc(F)c2)cc1 | ? | ? | -1 | 35µM* | 11%
Cc1ccc(C2C(C(=O)c3cc4ccccc4o3)=C(O)C(=O)N2CCN2CCOCC2)o1 (stereo not drawn) | -20% | ? | -14 | -14% | 50µM*
O=C(CSc1nnc2c(n1)[nH]c1ccccc12)Nc1cccc(S(=O)(=O)N2CCOCC2)c1 | ? | -3% | 0 | -12% | 79µM*
CO/N=C/c1ccc(Sc2ccccc2N)c([N+](=O)[O-])c1 | 28µM*[quencher] | ? | -2 | 5% | -10%
Cn1cnc(S(=O)(=O)N2CCCC(C(=O)NCc3ccc(F)cc3)C2)c1 (stereo not drawn) | 0% | 0% | nt | 0% | nt
O=C(O)c1ccc(NNC(=S)Nc2cc(C(F)(F)F)ccc2Cl)cc1 | nt | nt | 2 | nt | 89µM*
CCOc1ccc(CCNC(=O)CCc2c(C)nc3c4c(C)cc(C)nc4nn3c2C)cc1 | -4% | ? | nt | ? | nt
COc1cc(/C=C/C(=O)Nc2nnc(CC(C)(C)C)s2)cc(OC)c1OC | -7% | -3% | 8 | -13% | 45µM*
CCC(c1nnnn1Cc1ccccc1)N(Cc1ccco1)Cc1cc2cc(OC)ccc2[nH]c1=O (stereo not drawn) | ? | ? | 0 | ? | -22%
CC(=O)Nc1sc2c(c1C#N)CCC2 | 3% | 2% | -1 | -7% | -21%
CN(C)c1ccc(/C=C/C(=O)c2ccccc2O)cc1 | ? | 4µM* | -1 | ? | -13%
Cc1cccc2nc(=S)n(C(=O)c3ccco3)n12 | -8% | 4% | -13 | -5% | 16µM*
O=C(Nc1nnc(C(F)(F)F)s1)c1ccc(Br)s1 | 2% | 10% | -34* | 3% | 2%
CC(C)c1ccc2oc(-c3cc(NC(=O)c4cccnc4)ccc3Cl)nc2c1 | ? | 2% | nt | 7.9µM* | nt
CCN1C(=O)C(Cc2nc3ccccc3c(=O)n2C)c2cc(C)ccc21 (stereo not drawn) | 1% | 8% | nt | -1% | nt
SMILES | Tau fluor cs | Tau fibril ThT | Coupling enz | Tau FP inhib | Sfp inh
Cc1ccc(NC(=O)c2c(C)oc3ccc(O)c(CN4CCCCCC4)c23)cc1 | -9% | -5% | nt | 1% | nt
Cc1ccc(-n2ncc(C(=O)NCCc3ccsc3)c2C2CCN(C(=O)OC(C)(C)C)CC2)cc1C | -14% | -16% | nt | 2% | nt
Cc1cccnc1NC(=S)NCc1ccco1 | -3% | 2% | 3 | 0% | 16µM*
CCOC(=O)c1cc(-c2ccccc2)n(-c2cccc(C(=O)Nc3ccc(OCC)cc3)c2)c1C | -12% | -5% | nt | -8% | nt
COC(=O)c1ccc(OC)c(Cn2c(=O)n(-c3cccc(Cl)c3)c(=O)c3c2c2cc(C)ccc2n3C)c1 | -5% | 3% | nt | ? | nt
COc1ccc(-c2cc(C)no2)cc1S(=O)(=O)N1CCc2ccccc21 | 28µM*[fluorescent] | ? | nt | 15% | nt
CCCc1cc(-c2[nH]ncc2-c2ccc3c(c2)OCCCO3)c(O)cc1O | 10µM*[quencher] | ? | 2 | ? | 13%
CCC(=O)N1CCc2cc(CNC(=O)Cc3ccc(F)cc3)ccc21 | 5% | 8% | nt | 0% | nt
CCCCCCCCCCCCCCCCn1cc[n+](C)c1 | -16% | ? | 0 | 11% | 22µM*
COCCn1c(C)cc(C2=NNC(=Nc3ccc(OC)cc3)SC2)c1C | -20% | ? | -13 | -8% | 50µM*
COc1ccc(C2NCCc3c2[nH]c2ccccc32)cc1COc1ccc(F)cc1 (stereo not drawn) | -13% | ? | -4 | 4% | 45µM*
Cc1ccc2c(CC(=O)Nc3cc(C(F)(F)F)ccc3Cl)coc2c1C | -5% | 6% | nt | -8% | nt
CC1=C(c2ccc(NN=C(C#N)C#N)cc2)NNC(=O)C1 | nt | nt | nt | nt | -3%
C/C(Cn1nnc([N+](=O)[O-])n1)=N\NC(=O)c1ccccc1 | -3% | -6% | -40* | -2% | -4%
COc1cc([N+](=O)[O-])ccc1-c1ccc(/C=N/NC(=O)c2ccccc2O)o1 | ? | 1.6µM* | 3 | 4% | 4%
COc1cccc(C(C2=C(O)CC(C)(C)CC2=O)C2C(=O)CC(C)(C)CC2=O)c1 (stereo not drawn) | -7% | ? | 1 | -2% | -17%
